Test results as given in PubChem BioAssay (NCI).
The panel holds about 79,000 compounds, 15% with a hit somewhere; the sample as a whole holds those more often. A number with no mark means an inactive call. Activity calls are given as the source filed them. Rule as the data show it: active = growth inhibition above about 70%; inactive = the rest.

Legend:
[1] = NCI Yeast Anticancer Drug Screen. Data for the rad50 strain (AID 155);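 also: 0% = growth of vehicle-only cultures of the same strain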; settings: S. cerevisiae rad50 strain growth inhibition, stronger effect = higher value
Outline: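 Genetically altered yeast (DNA repair pathway); compound treatment; growth inhibition vs vehicle ctrl.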

[2] = NCI Yeast Anticancer Drug Screen. Data for the mec2-1 strain (AID 157); settings: S. cerevisiae mec2-1 strain, stronger effect = higher value
Outline: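 Test agents were screened against the mec2-1 yeast strain, with defined DNA repair or cell cycle alteration. Growth was scored as inhibition against vehicle-only controls.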

[3] = NCI Yeast Anticancer Drug Screen. Data for the sgs1 mgt1 strain (AID 161);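 also: 0% = growth of cultures given vehicle only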; settings: S. cerevisiae sgs1 mgt1 strain, stronger effect = higher value
Outline: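 Mutant yeast exposed to compound; growth scored against vehicle-only wells.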

[4] = NCI Yeast Anticancer Drug Screen. Data for the cln2 rad14 strain (AID 165);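 also: 0% = growth equal to vehicle treated cultures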; settings: S. cerevisiae cln2 rad14 strain, stronger effect = higher value
Outline: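 Growth of compound-exposed yeast (cln2 rad14 genotype) measured and expressed as inhibition relative to vehicle.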

[5] = NCI Yeast Anticancer Drug Screen. Data for the bub3 strain (AID 167); settings: S. cerevisiae bub3 mutant strain, stronger effect = higher value
Outline: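 Yeast carrying a defined mutation is treated with each compound, and growth is compared with that of vehicle-exposed cells to give inhibition.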

[6] = NCI Yeast Anticancer Drug Screen. Data for the mlh1 rad18 strain (AID 175); settings: S. cerevisiae mlh1 rad18 strain growth inhibition, stronger effect = higher value
Outline: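 In this whole-cell yeast screen, a strain with altered DNA damage repair is challenged with compound, and its growth is measured against matched vehicle-treated controls.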

[7] = at 5.0 µM (retest, dose inferred, filed as 0.5)
[8] = at 50.0 µM (retest, dose inferred, filed as 5.0)

Row | Structure (SMILES) | growth inhibition [1, 7] | growth inhibition [1, 8] | growth inhibition ([1]; at 50.0 µM) | growth inhibition [2, 7] | growth inhibition [2, 8] | growth inhibition ([2]; at 50.0 µM) | growth inhibition [3, 7] | growth inhibition [3, 8] | growth inhibition ([3]; at 50.0 µM) | growth inhibition [4, 7] | growth inhibition [4, 8] | growth inhibition ([4]; at 50.0 µM) | growth inhibition [5, 7] | growth inhibition [5, 8] | growth inhibition ([5]; at 50.0 µM) | growth inhibition [6, 7] | growth inhibition [6, 8] | growth inhibition ([6]; at 50.0 µM)
1 | c1cc[c]([Sn]([c]2ccccc2)([c]2ccccc2)[c]2ccccc2)cc1 | -2% | -3% | 60.2% | -3% | 1% | 53.4% | 0% | -2% | 86.5% (active) | -1% | -4% | -20.4% | 2% | 2% | 46% | 1% | -4% | 81.9% (active)
2 | CCC[N+](CCC)(CCC)CCC.N#CN=C([SH2+])[SH2+].N#CN=C([SH2+])[SH2+].[Pt+2] | -1% | 7% | 79.3% (active) | -4% | 2% | 44% | 4% | 39% | 89.9% (active) | -6% | -7% | 14.1% | -5% | -1% | 14.1% | 20% | 57% | 49.9%
3 | O=[N+]([O-])c1ccc2c[n+]3ccccc3cc2c1 | 21% | 84% (active) | 80.3% (active) | 4% | 50% | 5.3% | 2% | 56% | 36.2% | 1% | 43% | -17.4% | -5% | 56% | 3.8% | 12% | 86% (active) | 62%
4 | C(=C/P(c1ccccc1)c1ccccc1)/P(c1ccccc1)c1ccccc1.C(=CP(c1ccccc1)c1ccccc1)P(c1ccccc1)c1ccccc1.[Pt] | 61% | 78% (active) | 84.4% (active) | 38% | 92% (active) | 90% (active) | 33% | 92% (active) | 82.7% (active) | 36% | 82% (active) | 86.2% (active) | 56% | 89% (active) | 86.8% (active) | 41% | 91% (active) | 83.4% (active)
5 | CCCCCCCCCCCC(=O)[O][Hg][c]1ccccc1 | 99% (active) | 99% (active) | 99.4% (active) | 100% (active) | 100% (active) | 99.7% (active) | 100% (active) | 99% (active) | 99.7% (active) | 99% (active) | 99% (active) | 99.4% (active) | 99% (active) | 99% (active) | 99.5% (active) | 99% (active) | 99% (active) | 99.7% (active)
6 | C[CH2][Sn]([Cl])([CH2]C)[O][Sn]([CH2]C)([CH2]C)[O][Sn]([Cl])([CH2]C)[CH2]C | 16% | 79% (active) | 76% (active) | 19% | 84% (active) | 81% (active) | -17% | 89% (active) | 86.3% (active) | 15% | 90% (active) | 82.2% (active) | 12% | 89% (active) | 83.2% (active) | 11% | 77% (active) | 81.4% (active)
7 | O=[N+]([O-])[O-].O=[N+]([O-])[O-].[Au].[Au].c1ccc([P-]c2ccccc2)cc1.c1ccc([P-]c2ccccc2)cc1 | 62% | 94% (active) | 87.8% (active) | 47% | 95% (active) | 91.4% (active) | 59% | 96% (active) | 91.3% (active) | 29% | 96% (active) | 89.5% (active) | 53% | 96% (active) | 88.9% (active) | 72% (active) | 95% (active) | 86.7% (active)
8 | [N-]=[N+]=NS(=O)(=O)c1cccc([N+](=O)[O-])c1 | 8% | 100% (active) | 80.2% (active) | -17% | 100% (active) | 87.1% (active) | -34% | 99% (active) | 89.1% (active) | 8% | 99% (active) | 90.8% (active) | -24% | 100% (active) | 90.8% (active) | -5% | 100% (active) | 92.7% (active)
9 | NP(N)(=O)Nc1ccccc1 | -1% | -2% | 7.75% | 2% | -2% | -22.4% | -1% | -1% | -23.9% | 0% | -2% | 66.7% | 2% | -6% | -8% | -2% | 0% | 3.6%
